# From PubChem
# HEK293 tox – cytotoxic in the GLP-1 receptor inverse agonist counter-screen; HEK293 cAMP-luciferase reporter cells, luminescence, 24 h; Potency, µM (top dose mostly 38.3 µM), without a hit: at the top dose activity change, negative = inhibition, most hits filed as inhibitors; 0.13% of 410,000 active;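 note: loss of luciferase light is scored as toxicity; potency is the fitted concentration of half-maximal effect; % is set by controls: 0 for no effect and ±100 for the full control effect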
#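 To flag toxic compounds, the library was rerun on cells for 24 hr at 37 deg C and 5% CO2. Viability-linked luminescence was captured 12 min after adding luciferase detection reagent.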
# GLP-1R agonist – activates the human GLP-1 receptor; Potency, µM (top dose mostly 45.6 µM), for the others: at the top dose activation, most hits filed as activators; 0.007% of 380,000 active; HEK293 GLP-1R CRE-luciferase, luminescence, 4-6 h; cells express a hypersensitive GLP-1R form; note: potency is the fitted concentration of half-maximal effect; % of control where 0% means no effect
# Target sequence (P43220 whole entry, looked up): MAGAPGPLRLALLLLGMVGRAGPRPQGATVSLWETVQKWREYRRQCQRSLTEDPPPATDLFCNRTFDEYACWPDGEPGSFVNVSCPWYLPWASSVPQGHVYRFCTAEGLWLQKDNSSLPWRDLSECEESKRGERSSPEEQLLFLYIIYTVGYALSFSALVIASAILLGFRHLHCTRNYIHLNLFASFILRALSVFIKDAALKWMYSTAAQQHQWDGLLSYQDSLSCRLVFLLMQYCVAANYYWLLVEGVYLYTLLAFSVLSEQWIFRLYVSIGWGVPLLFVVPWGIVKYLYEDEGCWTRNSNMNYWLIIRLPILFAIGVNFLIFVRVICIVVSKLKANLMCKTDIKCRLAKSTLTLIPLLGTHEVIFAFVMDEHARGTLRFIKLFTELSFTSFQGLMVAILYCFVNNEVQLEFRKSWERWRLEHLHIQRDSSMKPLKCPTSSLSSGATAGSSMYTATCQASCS
# MmCpn inh – M. maripaludis TRiC chaperonin inhibition; purified Mm-Cpn ATPase, ADP Transcreener TR-FRET; 0.031% of 330,000 active; Potency, µM (highest dose often 76.9 µM), inactives show top-dose activity, negative = inhibition, hits mostly inhibitors; note: potency is the fitted concentration of half-maximal effect; % is set by controls: 0 for no effect and ±100 for the full control effect; nearly all actives have a fitted effect of over 80% in size
#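 ATP (10 uM final) was added to archaeal chaperonin (25 nM final) after 10 min exposure to test compound at 37°C; after 30 min further incubation, ADP was detected by competitive TR-FRET.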
# CCT chaperon mod – changes cytosolic chaperonin activity; 0.3% of 360,000 active; AID 651819; purified chaperonin ATPase assay, HTRF ADP detection, 30 min; activity change, % (concentration not given with the values), hits read low; in the data active = activity change below about -30%; note: % is set by controls: 0 for no effect and ±100 for the full control effect
#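 TRiC (40 or 20 nM final, by batch activity) in 30 mM Tris pH 7.4, 100 mM KCl, 5 mM MgCl2, 1 mM DTT was treated with compound at 76 uM single dose, then 10 uM ATP, 30 min at 37 °C. ADP was read by HTRF Transcreener.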
# uPA surface inh – blocks generation of uPA at the cell surface | cell surface uPA generation assay, qHTS | Potency, µM (highest dose often 38.3 µM), inactives show at the top dose activity change, negative = inhibition, hits mostly inhibitors | 0.31% of 330,000 active | AID 540303; active = well fitted inhibition curve with a large enough effect; inconclusive = small, poorly fitted or top-dose-only effect; inactive = no such curve, though single readings can be large or run the other way; tested in mouse RAW 264.7 cells; note: potency is the fitted concentration of half-maximal effect; % is set by controls: 0 for no effect and ±100 for the full control effect; nearly all actives have a fitted effect of over 55% in size
# GLP-1R inv ag – inverse agonists of human GLP-1 receptor. P43220. HEK293 GLP-1R CRE-luciferase, luminescence, 24 h; GLP-1R form is constitutively active. Potency, µM (highest dose often 38.3 µM), inactives show at the highest dose activity change, negative = inhibition, actives largely listed as inhibitors. 1.6% of 410,000 active. AID 624417; note: potency is the fitted concentration of half-maximal effect; % is set by controls: 0 for no effect and ±100 for the full control effect; nearly all actives have a fitted effect of over 55% in size
#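 HEK293 cells stably co-expressing constitutively active GLP-1R and a cAMP-responsive luciferase reporter were seeded in DMEM with 10% Nu serum, given compounds after 12 h, and incubated 24 h at 37 deg C. Luminescence was then read.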
# * = called active by the depositor; ? = inconclusive; / = no result shown. Shown are actives, neighbours in structure and some others; about 2.2% of the full set was active somewhere. Unless noted, calls come from the whole dose curve; as a rule, active = well fitted curve in the direction sought with a large enough effect; inconclusive = small, poorly fitted or top-dose-only effect, or another doubt; inactive = no such curve, though single readings can be large; an effect the other way counts as inactive or inconclusive.
SMILES,HEK293 tox,GLP-1R agonist,MmCpn inh,CCT chaperon mod,uPA surface inh,GLP-1R inv ag
CC(C)c1ccccc1-n1c(SCC(=O)c2ccc3c(c2)NC(=O)CO3)nc2ccccc2c1=O,13.6%,13.7%,-13.1%,-0.8,3.4%,10µM*
CCC(=O)Nc1nc(CC(=O)Nc2ccccc2OC)cs1,1.3%,-1.8%,-2.0%,0.1,-2.9%,19.3%
O=C(CC1C(=O)NCCN1C/C=C/c1ccccc1)NCCc1ccncc1 (centres undefined),-6.5%,-3.0%,1.2%,-32.9*,-0.6%,6.2%
OC[C@H]1O[C@@](CO)(O[C@H]2O[C@H](CO)[C@@H](O)[C@H](O)[C@H]2O)[C@@H](O)[C@@H]1O,/,2.2%,/,/,/,/
Cc1ccc(/C=C/c2nc3ccccc3[nH]2)cc1,-8.7%,/,/,/,/,2.51µM*
CCN(CC)c1ccc2nc3c4ccccc4c(=O)cc-3oc2c1,-13.7%,-3.5%,-4.2%,-48.4*,1.6%,-9.6%
O=C(Cc1coc2ccc3ccccc3c12)NCc1ccccc1,4.3%,7.8%,-3.3%,-9.0,/,?
C=CCc1cc(Cl)ccc1OCCNCCCOC,?,-0.5%,-3.1%,-2.4,-1.3%,4.47µM*
CCCCn1c(-c2nonc2N)nc2ccccc21,3.6%,-4.7%,-1.1%,-4.6,-1.7%,-6.4%
Cc1ccc(OCCOC(=O)c2cc(S(=O)(=O)N3CCCCC3)ccc2N2CCOCC2)cc1,?,1.6%,-9.0%,1.1,-10.6%,-79.5%
Cc1nc(-c2ccc(F)cc2)sc1CCNC(=O)c1ccccc1C(F)(F)F,-21.1%,/,/,/,/,?
COc1ccc(CN2CCc3nc(N4CCN(c5ccc(F)cc5)CC4)ncc3C2)c(OC)c1OC,-2.5%,/,/,/,/,6.0%
CN(C(=O)C1=CC(c2ccc3c(c2)OCO3)=NS(=O)(=O)N1C)c1ccccc1,0.3%,/,/,/,/,4.6%
COc1ccc(S(=O)(=O)Nc2cc(-c3cn4ccccc4n3)ccc2C)cc1,6.9%,/,/,/,/,-0.8%
COc1ccc(C(=O)NC(NC(=S)Nc2ccc(S(N)(=O)=O)cc2)C(Cl)(Cl)Cl)cc1 (centres undefined),-6.5%,0.3%,0.9%,-2.1,-0.8%,3.16µM*
O=C(c1cc2sccc2n1Cc1ccc(F)cc1)N1CCN(c2nc3ccccc3s2)CC1,-25.1%,-6.3%,?,-5.0,-3.3%,4.47µM*
C=CCCC(=O)Nc1nc(C)c(-c2csc(Nc3ccccc3OC)n2)s1,3.7%,0.3%,?,-0.5,3.55µM*,-19.2%
CN(CCOc1ccc(Cl)cc1)C(=O)c1cccc(S(=O)(=O)N2CCN(c3ccc(F)cc3)CC2)c1,-4.6%,13.6%,/,0.2,-15.6%,3.98µM*
C(=C1NCCN1)c1cccc2ccccc12,/,-3.2%,/,/,/,/
CCN1CCN(Cc2ccc(NC(=O)Nc3ccccc3Cl)cc2)CC1,?,-5.1%,-28.6%,1.0,10µM*,?
COc1ccc(-n2c(SCC(=O)NCc3ccc(Cl)cc3)nc3ccsc3c2=O)cc1,1.8%,0.5%,/,/,/,2.1%
CCCCCn1c(=O)[nH]c2cc(C(=O)NCCN3C(C)CCCC3C)ccc2c1=O (centres undefined),-3.8%,6.1%,3.6%,1.6,0.7%,1.78µM*
O=C(Nc1cccc(C(F)(F)F)c1)c1cccnc1NCCc1ccccc1,?,-2.2%,-1.2%,-2.1,0.3%,3.55µM*
CCOC(=O)c1cnc(-n2nc(C)cc2C)nc1NNc1ncc(-c2ccccc2)cn1,?,2.7%,-1.0%,-2.6,-2.2%,?
COc1ccc(CNC(=O)CN(C(=O)c2csnn2)c2ccc(C(C)=O)cc2)cc1,-3.4%,2.7%,1.0%,-39.5*,-2.1%,14.8%
SMILES,HEK293 tox,GLP-1R agonist,MmCpn inh,CCT chaperon mod,uPA surface inh,GLP-1R inv ag
Cc1ccc(S(=O)(=O)c2nc(S(C)(=O)=O)sc2N2CCCCC2C)cc1 (centres undefined),-21.7%,-2.6%,?,1.1,-25.9%,3.55µM*
COc1ccc(/C=N\NC(=O)c2ccccc2F)cc1COc1ccc(F)cc1F,?,?,-9.0%,0.6,-19.3%,?
Cc1cccc(-n2ncc3c(N4CCOCC4)ncnc32)c1,-3.5%,-9.0%,0.1%,0.9,0.794µM*,3.16µM*
CCOC(=O)c1c(NC(=O)CCCOc2ccc(Cl)cc2)sc2c1CCC2,16.9%,/,/,/,/,6.1%
Cc1cccc(-c2nc(CN3CCCC(C(=O)NC4CCCCC4)C3)c(C)o2)c1 (centres undefined),?,3.9%,-2.7%,-0.8,/,3.55µM*
O=C(NCCn1cc(SCc2ccc(F)cc2)c2ccccc21)c1cccs1,-15.2%,-12.2%,/,/,/,?
CC(=O)N1CCc2cc(Br)cc(S(=O)(=O)N3CCC(C(=O)Nc4cccc(C)c4C)CC3)c21,1.4%,/,/,/,/,15.5%
Cc1ccc(CCNC(=O)C2CCN(c3nnc(C)c4c(C)n(-c5ccccc5)nc34)CC2)cc1,0.8%,/,/,/,/,16.8%
CCc1c(-c2ccccc2)nc2ccccc2c1C(=O)NCCc1ccccc1,4.2%,/,/,/,/,?
O=C(NC(NC(=S)Nc1ccccc1Cl)C(Cl)(Cl)Cl)c1cccc(Cl)c1 (centres undefined),-4.2%,-39.9%,-0.4%,1.7,-9.8%,2.82µM*
O=C(NCCN1C(=O)S/C(=C\c2ccccc2Cl)C1=O)C1=COCCO1,-11.7%,10.2%,0.3%,0.7,7.94µM*,-15.0%
CCOc1ccc2oc(C(=O)N3CCN(c4ccccc4OCC)CC3)c(C)c2c1,-6.4%,1.0%,-1.0%,3.7,3.3%,11.2µM*
C[C@H](NC(=O)c1nc[nH]c1C(=O)N[C@@H](CCCCNC(=O)OC(C)(C)C)C(=O)OC(C)(C)C)C(=O)OC(C)(C)C,-10.8%,-4.8%,0.6%,0.0,5.9%,10µM*
CCOC(=O)c1[nH]c2ccccc2c1NC(=O)c1ccccc1F,-9.3%,2.6%,/,/,/,?
Cc1ccc(-c2nn3c(=O)cc(CN4CCN(C(=O)Nc5cc(Cl)ccc5C)CC4)nc3s2)cc1,1.7%,/,/,/,/,15.0%
CCOc1ccc(C2c3[nH]c4ccccc4c3CCN2C(=O)Cc2cccc(OCC)c2OCC)cc1 (centres undefined),-9.1%,/,/,/,/,6.31µM*
